Measured values as given in PubChem BioAssay AID1851 (National Center for Advancing Translational Sciences (NCATS), 2009).
Screen size: about 16,000 compounds; about 5,100 (32%) were called active. Another 25% or so got no clear call; they are omitted. Calls follow the shape of the dose curve; as a rule, active = well fitted curve in the direction sought with a large enough effect; inconclusive = small, poorly fitted or top-dose-only effect, or effect the other way; inactive = no such curve, though single readings can be large or run the other way. Some of the results follow.

The compounds below were run against Cytochrome P450 3A4 (Homo sapiens) (UniProt P08684) (assay: Cytochrome panel assay with activity outcomes). Conditions: recombinant CYP, pro-luciferin dealkylation, luminescence, p450-cyp3a4; series mostly up to 57.1 µM.
Sequence of Cytochrome P450 3A4 (Homo sapiens) (P08684 whole entry, looked up): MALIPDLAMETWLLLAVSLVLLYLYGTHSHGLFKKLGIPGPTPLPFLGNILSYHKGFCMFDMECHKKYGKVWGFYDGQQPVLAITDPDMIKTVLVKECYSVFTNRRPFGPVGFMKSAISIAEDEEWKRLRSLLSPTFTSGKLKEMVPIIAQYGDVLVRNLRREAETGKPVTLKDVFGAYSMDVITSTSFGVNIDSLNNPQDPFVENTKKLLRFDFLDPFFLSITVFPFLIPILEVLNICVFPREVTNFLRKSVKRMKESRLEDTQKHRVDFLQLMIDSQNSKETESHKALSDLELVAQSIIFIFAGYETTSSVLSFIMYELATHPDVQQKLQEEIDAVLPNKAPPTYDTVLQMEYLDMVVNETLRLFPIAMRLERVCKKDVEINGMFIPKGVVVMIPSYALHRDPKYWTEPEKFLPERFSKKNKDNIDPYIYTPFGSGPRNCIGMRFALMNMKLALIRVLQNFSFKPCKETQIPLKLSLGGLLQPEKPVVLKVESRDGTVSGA
% is scaled to controls: 0 for no effect and ±100 for the full control effect.

AC50, active:
CC(CC(=O)Nc1ccc(Cl)c([N+](=O)[O-])c1)c1ccccc1 (configuration not stated) 10 µM
COc1cccc(-c2nccc(NCc3cnc(C)cn3)n2)c1 6.31 µM
Cc1ccc(CN2CC34C=CC(O3)C(C(=O)NCc3ccc5c(c3)OCO5)C4C2=O)cc1 (configuration not stated) 0.251 µM
O=C(CSc1nc2ccccc2s1)N1c2ccccc2Sc2ccccc21 11.2 µM
O=[N+]([O-])c1ccc(C2CCCC/C2=N\OCc2cccc(F)c2)c([N+](=O)[O-])c1 (configuration not stated) 14.1 µM
COc1ccc(S(=O)(=O)NNC(=O)C2Cc3c(ccc4ccccc34)O2)cc1 (configuration not stated) 10 µM
COc1ccc(C2C(=O)N(C3CCCCCC3)CC(=O)N2Cc2ccccc2)cc1OC (configuration not stated) 4.47 µM
CN1CCc2c(c3c(n2C)CCN(C)[C@H]3c2ccccc2F)[C@@H]1c1ccccc1F 7.94 µM
CCn1c(CC(=O)Nc2ccc(C)cc2)nnc1SCC(=O)Nc1nc(C)cs1 7.94 µM
c1csc(CNc2ccnc(-c3ccoc3)n2)c1 7.94 µM
O=C(CSc1nnc(-c2ccccc2)n1-c1ccccc1)c1cccs1 7.08 µM
CC(=O)NCCNc1ncncc1-c1ccccc1C 2.51 µM
N#Cc1cccc(-c2ccc3ncnc(N4CCNCC4)c3c2)c1 20 µM
Cc1ccc(NCC(=O)N/N=C/c2ccc(OC(=O)c3ccco3)cc2)cc1 17.8 µM
Cc1noc(NS(=O)(=O)c2ccc(NC(=O)CC34CC5CC(CC(Br)(C5)C3)C4)cc2)c1C 6.31 µM
Clc1ccccc1-c1nc(NCc2cccnc2)c2ccccc2n1 2.51 µM
C[C@H]1C2=C3C(CC[C@H]4C(OCc5ccc(F)cc5C(F)(F)F)OC[C@](C)([C@@H]34)N(C(=O)OC(C)(C)C)C2)C2COC(=O)OCC21 (some centres not stated) 20 µM
COC(=O)c1ccc(OCC2c3cc(OC)c(OC)cc3CCN2C(=O)C2CC2)cc1 (configuration not stated) 17.8 µM
Cc1c(-c2c(C#N)c(N)nc3c2CCCCCC3)cnn1C 7.94 µM
O=C(CSc1c[nH]c2ccccc12)N1CCOCC1 15.8 µM
COc1ccc(C(=O)NC(C)c2cc(OC)c(OC)cc2Br)cc1 (configuration not stated) 0.501 µM
CC1Cc2ccccc2N1C(=O)C1CCCCN1S(=O)(=O)c1ccccc1 (configuration not stated) 7.94 µM
Cc1ccc(/C=C2\Sc3ccccc3C2=O)s1 20 µM
C[C@@H](C(=O)NCCF)[C@H]1C[C@]1(C)[C@H](NC(=O)OCc1ccccc1)c1ccccc1 3.98 µM

AC50, inactive:
O=C(c1ccncc1)N1CCC2(CC1)CCN(C(c1ccccc1)c1ccccc1)CC2
Cc1cc(C)c2c(N=NN(C)C)[nH]nc2n1
NC/C=C\C(=O)O
Nc1nnnn1/N=C\c1ccc(Cl)c([N+](=O)[O-])c1
NS(=O)(=O)c1cc2c(cc1Cl)N[C@@H](C(Cl)Cl)NS2(=O)=O
Cn1cc(C(=O)OCC2CCN(CCNS(C)(=O)=O)CC2)c2ccccc21
CC(C)Cc1ccc([C@H](C)C(=O)O)cc1
CC(C)(C)NC(=O)NC(=O)CSc1nnc2ccccn12
CC(C)(C)NC[C@H](O)COc1cccc2[nH]c(=O)[nH]c12
CC(=O)NNc1cccc(Cl)n1
CC1=CC2=NC(=O)CC(C)(C(=O)N(CC(=O)NC(C)(C)C)Cc3cccs3)N2C=C1 (configuration not stated)
COc1ccc(Cc2nnc(NC(=O)c3ccco3)s2)cc1
CC(C)Cc1nc(N2CCN(C(=O)c3ccccc3)CC2)c(C#N)c2c1CCC2
O=C(NCCN1CCN(C(=O)C(c2ccccc2)c2ccccc2)CC1)C(=O)Nc1ccccc1
O=C1CC(N2CCN(CCc3ccccn3)CC2)C(=O)N1c1ccc(Cl)cc1 (configuration not stated)
O=C(O)CCC(=O)N1CCOc2ccc(Cl)cc21
COCCNc1ccnc(-c2ccccc2C(F)(F)F)n1

activity, negative = inhibition, inactive:
C=C1C=C(Br)C2(OCCCO2)[C@H]2OC12 (some centres not stated) -14.7% [at 11.4 µM]
Oc1ccc2ccccc2c1CN(Cc1c(O)ccc2ccccc12)C1CCCCC1 -12% [at 11.4 µM]
C=C(Br)CN(C)CC(=C)Br -1.54% [at 11.4 µM]
CN1C[C@H](c2ccccc2)C(O)([C@]2(c3ccccc3)CN(C)C[C@@H](c3ccccc3)C2=O)[C@H](c2ccccc2)C1 (some centres not stated) -0.704% [at 11.4 µM]
Cc1cc(C)cc(N(C(=O)C2CCCC2)C2C=CS(=O)(=O)C2)c1 (configuration not stated) -15.4% [at 2.29 µM]
O=[N+]([O-])c1nccn1C[C@H](O)CN1CCCCC1 -20.2% [at 11.4 µM]
CSc1ccc(NC(=O)Nc2cc(C)ccn2)cc1 -14.7% [at 11.4 µM]
CCCCOc1ccc(CC(=O)NO)cc1 -17.9% [at 25.6 µM]
O=C1C(=O)c2ccccc2C(O)=C1C(CCc1ccccc1)C1=C(O)c2ccccc2C(=O)C1=O -5.65% [at 11.4 µM]
O=C(Nc1cccc2nsnc12)c1ccc(-c2cccc(Cl)c2)o1 1.55% [at 2.29 µM]
O=S(=O)(Nc1ccc2oc(-c3ccccc3)nc2c1)c1ccccc1 -16% [at 2.29 µM]
Cc1noc(NC(=O)Nc2ccccc2F)c1C#N -12.9% [at 11.4 µM]
Cc1sc2ncnc(OCC(=O)NC(C)C)c2c1C 0.697% [at 11.4 µM]
O=C(Nc1cccc2cccnc12)[C@@H]1[C@@H](C(=O)O)[C@H]2CC[C@@H]1O2 -18.7% [at 11.4 µM]
CC1=C(\C=C/C(C)=C/C=C\C(C)=C\C(=O)O)C(C)(C)CCC1 -19.6% [at 25.6 µM]
CCCOc1ccc(/C=C/C(=O)Nc2ccc([N+](=O)[O-])cc2C)cc1 2.56% [at 11.4 µM]
CCOC(=O)CSC1=C(C#N)C(c2sccc2C)C(C(C)=O)=C(C)N1 (configuration not stated) 19% [at 2.29 µM]
CC1(C)O[C@H]2[C@@H](O1)[C@@H](On1nnc3ccc(Cl)cc31)O[C@@H]2[C@@H]1COC(C)(C)O1 -24.7% [at 11.4 µM]
NC1=C2NC=N[C@@H]2N(C/C=C\c2ccccc2)C=N1 -17.9% [at 11.4 µM]
c1ccc2c(c1)C(=Nc1ccc(N=C3c4ccccc4-c4ccccc43)cc1)c1ccccc1-2 -5.03% [at 11.4 µM]
O=C(O)c1ccc(/C=N\N=C2c3ccccc3-c3ccccc32)cc1 -15.1% [at 11.4 µM]
